# Reference: PMC11006913
# Residue numbers refer to the chain shown, from its start.
# What was measured:
# Assay in all cases: PBM; 200 nM protein, PBS
# Details in all cases: dsDNA, one strand shown
# SIX6 [1] = target: T1, SIX6 (Homo sapiens, UniProt O95475 114-200, L167I)
# T1 sequence: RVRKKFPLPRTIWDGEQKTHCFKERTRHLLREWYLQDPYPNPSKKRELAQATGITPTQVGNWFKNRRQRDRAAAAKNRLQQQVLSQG
# SIX6 [2] = target: T2, SIX6 (Homo sapiens, UniProt O95475 114-200, H141N)
# T2 sequence: T1 sequence with H28N, I54L
# SIX6 [3] = target: T3, SIX6 (Homo sapiens, UniProt O95475 114-200, L167M)
# T3 sequence: T1 sequence with I54M
# SIX6 [4] = target: T4, SIX6 (Homo sapiens, UniProt O95475 114-200, L143M)
# T4 sequence: T1 sequence with L30M, I54L
# SIX6 [5] = target: T5, SIX6 (Homo sapiens, UniProt O95475 114-200, L143I)
# T5 sequence: T1 sequence with L30I, I54L
# SIX6 [6] = target: T6, SIX6 (Homo sapiens, UniProt O95475 114-200, T165G)
# T6 sequence: T1 sequence with T52G, I54L
# SIX6 [7] = target: T7, SIX6 (Homo sapiens, UniProt O95475 114-200, T139Q)
# T7 sequence: T1 sequence with T26Q, I54L
# SIX6 [8] = target: T8, SIX6 (Homo sapiens, UniProt O95475 114-200, T165A)
# T8 sequence: T1 sequence with T52A, I54L
# SIX6 [9] = target: T9, SIX6 (Homo sapiens, UniProt O95475 114-200, L167V)
# T9 sequence: T1 sequence with I54V
# SIX6 [10] = target: T10, SIX6 (Homo sapiens, UniProt O95475 114-200)
# T10 sequence: T1 sequence with I54L
# SIX6 [11] = target: T11, SIX6 (Homo sapiens, UniProt O95475 114-200, T165I)
# T11 sequence: T1 sequence with T52I, I54L
# SIX6 [12] = target: T12, SIX6 (Homo sapiens, UniProt O95475 114-200, T165P)
# T12 sequence: T1 sequence with T52P, I54L
sequence,measurement,setting,value
ACAATACT,binding signal,SIX6 [1],"10.3 upbm affinity estimate (log intensity, higher = more binding, comparable within an allelic series)"
same,binding signal,SIX6 [2],"10.2 upbm affinity estimate (log intensity, higher = more binding, comparable within an allelic series)"
same,binding signal,SIX6 [3],"10.2 upbm affinity estimate (log intensity, higher = more binding, comparable within an allelic series)"
same,binding signal,SIX6 [4],"10.4 upbm affinity estimate (log intensity, higher = more binding, comparable within an allelic series)"
same,binding signal,SIX6 [5],"10.1 upbm affinity estimate (log intensity, higher = more binding, comparable within an allelic series)"
same,binding signal,SIX6 [6],"10.3 upbm affinity estimate (log intensity, higher = more binding, comparable within an allelic series)"
same,binding signal,SIX6 [7],"10.5 upbm affinity estimate (log intensity, higher = more binding, comparable within an allelic series)"
same,binding signal,SIX6 [8],"10.3 upbm affinity estimate (log intensity, higher = more binding, comparable within an allelic series)"
same,binding signal,SIX6 [9],"10.2 upbm affinity estimate (log intensity, higher = more binding, comparable within an allelic series)"
same,binding signal,SIX6 [10],"10.2 upbm affinity estimate (log intensity, higher = more binding, comparable within an allelic series)"
same,binding signal,SIX6 [11],"10.2 upbm affinity estimate (log intensity, higher = more binding, comparable within an allelic series)"
CCGTATCA,binding signal,SIX6 [1],"11.1 upbm affinity estimate (log intensity, higher = more binding, comparable within an allelic series)"
same,binding signal,SIX6 [2],"11.1 upbm affinity estimate (log intensity, higher = more binding, comparable within an allelic series)"
same,binding signal,SIX6 [6],"11.1 upbm affinity estimate (log intensity, higher = more binding, comparable within an allelic series)"
same,binding signal,SIX6 [7],"11.1 upbm affinity estimate (log intensity, higher = more binding, comparable within an allelic series)"
same,binding signal,SIX6 [8],"11.1 upbm affinity estimate (log intensity, higher = more binding, comparable within an allelic series)"
same,binding signal,SIX6 [11],"10.9 upbm affinity estimate (log intensity, higher = more binding, comparable within an allelic series)"
TGACACCA,binding signal,SIX6 [1],"10.3 upbm affinity estimate (log intensity, higher = more binding, comparable within an allelic series)"
same,binding signal,SIX6 [3],"9.84 upbm affinity estimate (log intensity, higher = more binding, comparable within an allelic series)"
same,binding signal,SIX6 [6],"11.2 upbm affinity estimate (log intensity, higher = more binding, comparable within an allelic series)"
same,binding signal,SIX6 [8],"11.1 upbm affinity estimate (log intensity, higher = more binding, comparable within an allelic series)"
GGATAGTA,binding signal,SIX6 [1],"10.4 upbm affinity estimate (log intensity, higher = more binding, comparable within an allelic series)"
same,binding signal,SIX6 [2],"10.3 upbm affinity estimate (log intensity, higher = more binding, comparable within an allelic series)"
same,binding signal,SIX6 [12],"9.87 upbm affinity estimate (log intensity, higher = more binding, comparable within an allelic series)"
same,binding signal,SIX6 [3],"10.3 upbm affinity estimate (log intensity, higher = more binding, comparable within an allelic series)"
same,binding signal,SIX6 [5],"10.2 upbm affinity estimate (log intensity, higher = more binding, comparable within an allelic series)"
same,binding signal,SIX6 [6],"10.4 upbm affinity estimate (log intensity, higher = more binding, comparable within an allelic series)"
same,binding signal,SIX6 [7],"10.6 upbm affinity estimate (log intensity, higher = more binding, comparable within an allelic series)"
same,binding signal,SIX6 [9],"10.3 upbm affinity estimate (log intensity, higher = more binding, comparable within an allelic series)"
same,binding signal,SIX6 [10],"10.4 upbm affinity estimate (log intensity, higher = more binding, comparable within an allelic series)"
same,binding signal,SIX6 [11],"10.3 upbm affinity estimate (log intensity, higher = more binding, comparable within an allelic series)"
ATATCACG,binding signal,SIX6 [1],"11.1 upbm affinity estimate (log intensity, higher = more binding, comparable within an allelic series)"
same,binding signal,SIX6 [2],"11.1 upbm affinity estimate (log intensity, higher = more binding, comparable within an allelic series)"
same,binding signal,SIX6 [8],"11 upbm affinity estimate (log intensity, higher = more binding, comparable within an allelic series)"
same,binding signal,SIX6 [11],"10.9 upbm affinity estimate (log intensity, higher = more binding, comparable within an allelic series)"
CTTGATAC,binding signal,SIX6 [1],"11.2 upbm affinity estimate (log intensity, higher = more binding, comparable within an allelic series)"
same,binding signal,SIX6 [2],"11.1 upbm affinity estimate (log intensity, higher = more binding, comparable within an allelic series)"
same,binding signal,SIX6 [6],"11.2 upbm affinity estimate (log intensity, higher = more binding, comparable within an allelic series)"
same,binding signal,SIX6 [8],"11.1 upbm affinity estimate (log intensity, higher = more binding, comparable within an allelic series)"
same,binding signal,SIX6 [9],"10.9 upbm affinity estimate (log intensity, higher = more binding, comparable within an allelic series)"
CTGACACC,binding signal,SIX6 [1],"10.3 upbm affinity estimate (log intensity, higher = more binding, comparable within an allelic series)"
same,binding signal,SIX6 [3],"9.83 upbm affinity estimate (log intensity, higher = more binding, comparable within an allelic series)"
same,binding signal,SIX6 [8],"11.1 upbm affinity estimate (log intensity, higher = more binding, comparable within an allelic series)"
ATATCAAG,binding signal,SIX6 [1],"11.1 upbm affinity estimate (log intensity, higher = more binding, comparable within an allelic series)"
same,binding signal,SIX6 [4],"11 upbm affinity estimate (log intensity, higher = more binding, comparable within an allelic series)"
same,binding signal,SIX6 [6],"11.1 upbm affinity estimate (log intensity, higher = more binding, comparable within an allelic series)"
same,binding signal,SIX6 [9],"10.9 upbm affinity estimate (log intensity, higher = more binding, comparable within an allelic series)"
same,binding signal,SIX6 [11],"10.9 upbm affinity estimate (log intensity, higher = more binding, comparable within an allelic series)"
GGGTGTCA,binding signal,SIX6 [1],"10.4 upbm affinity estimate (log intensity, higher = more binding, comparable within an allelic series)"
same,binding signal,SIX6 [12],"9.2 upbm affinity estimate (log intensity, higher = more binding, comparable within an allelic series)"
same,binding signal,SIX6 [3],"9.79 upbm affinity estimate (log intensity, higher = more binding, comparable within an allelic series)"
same,binding signal,SIX6 [6],"11.1 upbm affinity estimate (log intensity, higher = more binding, comparable within an allelic series)"
same,binding signal,SIX6 [8],"11.1 upbm affinity estimate (log intensity, higher = more binding, comparable within an allelic series)"
